# Screening results: PubChem, several laboratories
# In the library only some 27% were active in any assay of this set; here they are far more common.
# EphB4 ephrin blk: antagonists of human EphB4-ephrin-B2 interaction | P54760 | EphB4 LBD / TNYL-RAW-Alexa532 peptide, fluorescence polarization | inhibition, % at 7 µM | 97,000 compounds, 0.15% hits;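 active = inhibition above the screen-wide mean inhibition plus 3 SD, cut at about 15% in these data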;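 also: 0% = DMSO wells and 100% = excess unlabeled TNYL-RAW peptide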
# Target sequence (P54760 whole entry, looked up, the tested form may be a part): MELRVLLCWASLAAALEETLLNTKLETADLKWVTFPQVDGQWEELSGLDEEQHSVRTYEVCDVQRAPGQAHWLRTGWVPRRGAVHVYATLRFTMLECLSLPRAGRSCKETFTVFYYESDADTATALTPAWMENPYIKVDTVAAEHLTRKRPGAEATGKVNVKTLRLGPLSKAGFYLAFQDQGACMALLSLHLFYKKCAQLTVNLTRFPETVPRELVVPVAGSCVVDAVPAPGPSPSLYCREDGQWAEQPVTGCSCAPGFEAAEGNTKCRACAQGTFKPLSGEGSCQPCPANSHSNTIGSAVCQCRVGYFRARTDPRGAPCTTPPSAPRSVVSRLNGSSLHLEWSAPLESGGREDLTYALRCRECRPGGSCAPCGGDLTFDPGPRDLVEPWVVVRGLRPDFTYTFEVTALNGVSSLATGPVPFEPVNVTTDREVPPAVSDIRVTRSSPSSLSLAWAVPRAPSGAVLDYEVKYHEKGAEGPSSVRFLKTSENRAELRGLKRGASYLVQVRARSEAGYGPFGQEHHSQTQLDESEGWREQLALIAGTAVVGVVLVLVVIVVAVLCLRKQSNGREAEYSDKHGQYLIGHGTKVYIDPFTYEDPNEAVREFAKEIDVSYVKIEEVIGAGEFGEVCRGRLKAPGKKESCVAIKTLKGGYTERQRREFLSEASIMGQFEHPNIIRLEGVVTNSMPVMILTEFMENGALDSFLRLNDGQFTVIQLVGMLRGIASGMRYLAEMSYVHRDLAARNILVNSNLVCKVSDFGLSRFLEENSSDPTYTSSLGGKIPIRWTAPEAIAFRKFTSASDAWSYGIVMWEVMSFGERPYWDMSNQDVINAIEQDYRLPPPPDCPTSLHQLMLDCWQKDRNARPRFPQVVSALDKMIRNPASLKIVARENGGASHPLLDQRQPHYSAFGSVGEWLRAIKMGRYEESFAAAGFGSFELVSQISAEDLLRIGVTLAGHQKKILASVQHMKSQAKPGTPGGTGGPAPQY
# CYP2C9 inhib: blocks human cytochrome P450 2C9; inhibition, % at 5 µM; AID 777; CYP2C9 Supersomes, luciferin-H conversion, luminescence; 96,000 compounds, 20% hits; P11712;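 active = blocking of liver enzyme CYP2C9 beyond about 50% at 5 µM, limit read from the data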
# CYP2C19 inhib: inhibitors of human CYP2C19; CYP2C19 Supersomes, luciferin-H EGE luminescence, 30 min; inhibition, % at 5 µM; 96,000 compounds, 21% hits; AID 778;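 active = CYP2C19 inhibition above a set limit at 5 µM in the primary screen, cut at about 50% in these data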;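 also: plate controls were negative control wells for no effect and 2.5 mM tranylcypromine positive control for full effect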
# CYP2C9 act: activators of human CYP2C9 | recombinant CYP2C9, luciferin-H conversion, luminescence; active compounds read high; factor 1 = untreated enzyme, 0 = blocked | activation factor at 5 µM | 96,000 compounds, 1.4% hits | AID 1024;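 active = activation factor of 2 or more for CYP2C9 at a 5 µM dose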;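 also: 0 = sulfaphenazole-blocked wells and 1 = vehicle-only wells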
# CYP2C19 act: activators of human cytochrome P450 2C19. P33261. recombinant CYP2C19, luciferin-H EGE luminescence; active compounds read high; 0 = fully inhibited enzyme, 1 = untreated enzyme. activation factor at 5 µM. 96,000 tested, under 10 active. AID 1025;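 active = activation factor of at least 2 at 5 µM in the primary screen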;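 also: 0 = wells with 2.5 mM tranylcypromine and 1 = vehicle-only wells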
# * hit, by the source's call; nt = no result given.
SMILES,EphB4 ephrin blk,CYP2C9 inhib,CYP2C19 inhib,CYP2C9 act,CYP2C19 act
COc1cc(C)nc(N2CCCC(C(=O)Nc3cccc(Cl)c3Cl)C2)n1 (configuration not stated),-12,32,15,0.7,0.8
CC1=Nn2c(nnc2-c2ccccc2F)SC1,-5,-9,3,1.1,1
CCCn1c2ccccc2c2nnc(SC(CC)C(=O)Nc3sc4c(c3C#N)CCCC4)nc21 (configuration not stated),2,89*,70*,0.1,0.3
O=C(CC1COc2ccccc2O1)NCCc1ccccc1 (configuration not stated),-2,42,54*,0.6,0.5
CCNC(=O)CN(c1ccc(Cl)cc1)S(=O)(=O)c1ccccc1,-3,63*,96*,0.4,0
Cc1cc(Br)ccc1OCC(=O)N1CCCCCC1,10,6,27,0.9,0.7
CCSc1nc(N)c2c3c(sc2n1)CN(C)CC3,nt,-19,19,1.2,0.8
O=C(CC1(O)C(=O)Nc2ccccc21)c1ccccc1 (configuration not stated),-1,-15,7,1.2,0.9
CC12CC3CC(C)(C1)CC(C(=O)Nc1nn[nH]n1)(C3)C2,nt,-2,11,1,0.9
c1cncc(-c2nc3ccccc3[nH]2)c1,6,30,9,0.7,0.9
CC(NC(=O)NCc1cccnc1)(C(F)(F)F)C(F)(F)F,0,33,77*,0.7,0.2
CCCSc1nn2c(=O)c3ccccc3nc2s1,5,49,79*,0.5,0.2
Cc1ccc(S(=O)(=O)NC(C)C(=O)Nc2ccc(C(N)=O)cc2)cc1 (configuration not stated),4,23,11,0.8,0.9
CCOC(=O)C1CN(S(=O)(=O)c2ccc(OC)cc2)c2cc(S(=O)(=O)CC)ccc2O1 (configuration not stated),-1,58*,50*,0.4,0.5
Cc1ccc(S(=O)(=O)C(CCC(=O)c2ccc(Cl)cc2)C(N)=O)cc1 (configuration not stated),-1,-63,-8,1.6,1.1
Cc1ccc2nc3sc(C(=O)NCc4ccco4)c(N)c3cc2c1,-5,nt,nt,nt,nt
C=CCOc1ccc2c(OC)c3ccoc3nc2c1OC,-1,nt,nt,nt,nt
Cc1cccc(NC(=S)NNC(=S)NCc2ccccc2)c1,7,60*,12,0.4,0.9
O=C(CCn1nnc2ccccc2c1=O)N[C@H](C(=O)O)c1ccccc1,-6,1,-9,1,1.1
O=C(c1ccc(C#Cc2ccccc2)o1)N1CCN(c2ccccn2)CC1,3,56*,15,0.4,0.8
CCc1ccc2[nH]c(=O)c(CN(CCCN3CCOCC3)C(=O)Nc3cccc(Cl)c3)cc2c1,-2,23,32,0.8,0.7
Cc1c(C(=O)OC2CCCC2)[nH]c2c1C(=O)CC(c1ccco1)C2 (configuration not stated),nt,52*,22,0.5,0.8
CC(C)CCNC(=O)CN(CCCN1CCOCC1)C(=O)Cn1nnc(-c2ccc(F)cc2)n1,1,52*,39,0.5,0.6
COc1ccc(C=O)cc1CSc1nnc(COc2cccc3cccnc23)o1,-9,nt,nt,nt,nt
Cc1ccc(NC(=O)C2(c3ccccc3)CCCC2)nc1,-2,nt,nt,nt,nt
SMILES,EphB4 ephrin blk,CYP2C9 inhib,CYP2C19 inhib,CYP2C9 act,CYP2C19 act
CCCC(=O)Nc1ccccc1NC(=O)CCC,4,-16,-12,1.2,1.1
COc1ccc(-n2nnnc2/C=C\Nc2ccccc2C(=O)c2ccccc2)cc1,-11,-21,51*,1.2,0.5
CCOC(=O)Cc1nnc(NC(=O)COc2ccc(C)cc2)s1,1,49,2,0.5,1
O=C1C(Cl)=C(NCC2CCCO2)C(=O)N1c1cccc(Cl)c1Cl (configuration not stated),-1,46,82*,0.5,0.2
O=C(CCn1c(=O)sc2ccccc21)NCCCn1ccnc1,5,nt,nt,nt,nt
CN(C)c1ccc(C(=O)Nc2cc(C(F)(F)F)ccc2-n2cncn2)cc1,0,-4,-7,1,1.1
C=CCn1c(SCC(=O)c2ccc(CNC(C)=O)o2)nc2scc(C3CC3)c2c1=O,-5,73*,57*,0.3,0.4
CCOC(=O)C1CCN(C(=O)CN(c2ccc(OC)cc2)S(=O)(=O)c2c(C)noc2C)CC1,4,14,23,0.9,0.8
Cc1sc(-c2ccncc2)nc1OC(=O)c1ccccc1,4,96*,99*,0,0
CN(C)C(=O)c1cc(Cl)ccc1Sc1cc(Cl)ccc1Cl,2,84*,97*,0.2,0
COC(=O)C1ON2OC(C(=O)OC)C(C(=O)OC)C2C1CC(C)=O (configuration not stated),7,2,-2,1,1
CCOC(=O)c1ccc(NC(=O)N2CCN(CCc3ccccc3)CC2)cc1,2,66*,43,0.3,0.6
COc1ccc(Cl)cc1NC(=O)CSc1nnc(Cc2cccn2C)n1-c1ccc(F)cc1,nt,11,27,0.9,0.7
O=c1cc(N2CCc3ccccc32)[nH]c(=O)n1-c1ccc(Br)cc1,-8,-5,3,1,1
CCOc1ccc(OCCSc2nc3ccccc3[nH]2)cc1,-2,nt,nt,nt,nt
Cc1ccc(S(=O)(=O)NCCC(=O)NCc2ccccc2)cc1,0,-36,16,1.4,0.8
CCOc1ccccc1N(C)C(=O)C1CCN(S(=O)(=O)c2cccc3nonc23)CC1,9,94*,85*,0.1,0.2
O=S1(=O)C=C(SCc2ccc(Cl)c(Cl)c2)Nc2ccccc21,-1,71*,68*,0.3,0.3
Cc1ccc(NC(=O)N2CCCN(Cc3ccc(F)cc3)C2)cc1C,4,2,12,1,0.9
COC(=O)c1ccc(CSc2ncnc3c2sc2nc(N4CCOCC4)c4c(c23)CCCC4)o1,1,nt,nt,nt,nt
CCOC(=O)C1CCN(C(=O)c2cc3c(-c4ccc(OC)c(OC)c4)nn(C)c3s2)CC1,0,95*,92*,0.1,0.1
CN1c2ccccc2C(O)=C(C(=S)Nc2ccc(F)c(Cl)c2)S1(=O)=O,1,96*,-6,0,1.1
Cc1ccc(CSc2nnc(-c3ccncc3)n2CC2CCCO2)cc1 (configuration not stated),2,25,60*,0.7,0.4
CCN(CCCNC(=O)CCNC(=O)Cn1ccc2ccccc2c1=O)c1ccccc1,1,77*,68*,0.2,0.3
O=C(CCCC(=O)N(CC(=O)NC1CCCC1)Cc1ccc(F)cc1)Nc1ccccn1,-3,52*,44,0.5,0.6
C#CCOC(=O)c1ccccc1C(=O)OCC#C,2,23,47,0.8,0.5
Cc1nn(CCCC(=O)N2CCc3ccccc3C2)c(=O)c2cc3sccc3n12,4,51*,54*,0.5,0.5
O=C(CSc1ccccc1)NCc1cccnc1,-8,28,39,0.7,0.6
